Assay results: PubChem BioAssay
Values without a mark were called inactive. Active and inactive are the calls of the source. No rule for the calls is given here.

Tests used:
[1] = system: Botulinum neurotoxin type F light chain protease (Clostridium botulinum); experiment: Clostridium botulinum type F light chain protease inhibitors, microsphere substrate cleavage, validation (AID 588459); conditions: multiplex microsphere protease substrate cleavage assay, flow cytometry; at 10 µM; stronger effect = higher value
[2] = target: Botulinum neurotoxin type A (Clostridium botulinum) (UniProt P0DPI0); experiment: BoNT/A light chain protease inhibitors, biochemical, multiplex microsphere flow cytometry, validation set (AID 588460); conditions: at 10 µM, stronger effect = higher value
[3] = target: Lethal factor (Bacillus anthracis) (UniProt P15917); experiment: Bacillus anthracis lethal factor inhibition, microsphere flow cytometry protease assay, validation at 10 µM (AID 588461); conditions: multiplex microsphere protease cleavage assay, stronger effect = higher value

`CCC[C@@H]1C[C@@H](C(=O)N[C@H]([C@@H](C)O)[C@H]2O[C@H](SC)[C@H](O)[C@@H](O)C2O)N(C)C1` (stereo not given in full) showed an inhibition [1] of 3.2%, an inhibition [2] of -1.6% and an inhibition [3] of 0.6%.
`CCn1c(O)c(/C=C2\C=Nc3ccccc32)sc1=O` gave an inhibition [1] of 2.3%, an inhibition [2] of 0.3% and an inhibition [3] of -0.8%.
`Cc1oc2cc(O)cc(O)c2c(=O)c1-c1ccc2c(c1)OCCCO2` gave an inhibition [1] of 1.4%, an inhibition [2] of -0.4% and an inhibition [3] of -5.8%.
`COc1ccc(-c2coc3cc(O)cc(O)c3c2=O)cc1` was tested, and the inhibition [1] was 0.3%, the inhibition [2] was -0.7% and the inhibition [3] was 0.1%.
With `Cc1nc2cc3ccccc3cc2c(=O)[nH]1` the inhibition [1] was -2%, the inhibition [2] was 1.5% and the inhibition [3] was 3.7%.
Work on `C/C=C/c1ccc(OCCCCN2CC(C)CC(C)C2)c(OC)c1` (stereo not given) yielded an inhibition [1] of 3.1%, an inhibition [2] of -0.5% and an inhibition [3] of -6%.
Work on `O=C(NCC1CCCCN1)c1cc(OCC(F)(F)F)ccc1OCC(F)(F)F` (stereo not given) yielded an inhibition [1] of -0.8%, an inhibition [2] of -0.3% and an inhibition [3] of -2%.
For `Fc1cccc(Cc2noc(CN3CCN(c4cnccn4)CC3)n2)c1`, the inhibition [1] was 3.7%, the inhibition [2] was -1.3% and the inhibition [3] was 0.5%.
Work on `Cc1cnc(C(=O)N2CCCC(C(=O)c3ccc(Cl)cc3C)C2)cn1` (stereo not given) yielded an inhibition [1] of 1.4%, an inhibition [2] of 0.4% and an inhibition [3] of -0.9%.
`Cc1nnc(NS(=O)(=O)c2ccc(N)cc2)s1` gave an inhibition [1] of 2.8%, an inhibition [2] of -1.1% and an inhibition [3] of -2.8%.
In the case of `CCC(C)NCCOc1ccccc1C` (stereo not given), the inhibition [1] is reported as 1.2%, the inhibition [2] is reported as -0.1% and the inhibition [3] is reported as 5.2%.
`CC(=O)Nc1ccc(S(=O)(=O)c2ccc(N)cc2)cc1` was tested, and the inhibition [1] was -3.7%, the inhibition [2] was -0.4% and the inhibition [3] was -3.2%.
Work on `N/C(=N\OC(=O)CCCOc1ccc(Cl)cc1Cl)c1ccncc1` yielded an inhibition [1] of 3.7%, an inhibition [2] of 0.1% and an inhibition [3] of 1%.
For `COc1cc(CNc2nnnn2C)ccc1OCc1ccc(F)cc1Cl`, the inhibition [1] was -4.9%, the inhibition [2] was -0.5% and the inhibition [3] was -1.3%.
`O=C(/C=C/c1ccco1)NCc1ccc2c(c1)OCO2` gave an inhibition [1] of -2.9%, an inhibition [2] of -0.4% and an inhibition [3] of 6.8%.
Compound `CNC[C@H](O)c1ccc(O)c(O)c1` has an inhibition [1] of -2.9%, an inhibition [2] of -0.9% and an inhibition [3] of -4.8%.
`Fc1ccc(C(c2ccc(F)cc2)N2CCN(C/C=C/c3ccccc3)CC2)cc1` was tested, and the inhibition [1] was -5.9%, the inhibition [2] was -1.8% and the inhibition [3] was -5.7%.
`Cc1ccc(S(=O)(=O)N2CCC(C(=O)N[C@@H](C)C(=O)NC3CCS(=O)(=O)C3)CC2)cc1` (stereo not given in full) showed an inhibition [1] of 2.1%, an inhibition [2] of 1.5% and an inhibition [3] of 11.8%.
`C/C=C/Cn1c(SC)nc2c1c(=O)[nH]c(=O)n2C` was tested, and the inhibition [1] was -2.2%, the inhibition [2] was 0.9% and the inhibition [3] was -3.1%.
With `O=C1C(O)CC2c3ccccc3CC3(CCCC3)N12` (stereo not given) the inhibition [1] was 2%, the inhibition [2] was -1.5% and the inhibition [3] was -6%.
In the case of `c1coc(-c2nnc3n2C2(CCCC2)Cc2ccccc2-3)c1`, the inhibition [1] is reported as 2.5%, the inhibition [2] is reported as -1.4% and the inhibition [3] is reported as -5.9%.
In the case of `CC(=O)CCCCn1c(=O)c2c(ncn2C)n(C)c1=O`, the inhibition [1] is reported as -1.6%, the inhibition [2] is reported as 0.1% and the inhibition [3] is reported as -6.2%.
With `Cn1c(=O)c2c(ncn2CCO)n(C)c1=O` the inhibition [1] was 1.2%, the inhibition [2] was -1.8% and the inhibition [3] was 1.7%.
Compound `Cc1ccc2nc(C)c3c(c2c1)OC(C(C)(Cl)Br)C3` (stereo not given) has an inhibition [1] of -0.4%, an inhibition [2] of -0.5% and an inhibition [3] of 3.2%.
`C=C(C)Cn1c(NCCOC)nc2c1c(=O)[nH]c(=O)n2C` showed an inhibition [1] of 0.2%, an inhibition [2] of -0.3% and an inhibition [3] of -5.2%.
`O=C(CCSc1ccccc1)N1CCCC1` showed an inhibition [1] of 1.2%, an inhibition [2] of -0.9% and an inhibition [3] of -2.3%.
`Cc1cccc(C2=N/C(=C\c3cccnc3)C(=O)O2)c1` gave an inhibition [1] of -1.1%, an inhibition [2] of 1.9% and an inhibition [3] of 3.7%.
With `COc1c(C)cc(C(=O)C2CCCN(Cc3ccc(Oc4ncccn4)cc3)C2)cc1C` (stereo not given) the inhibition [1] was -2.8%, the inhibition [2] was -1.2% and the inhibition [3] was -4.4%.
`CC(=O)Nc1ccc2[nH]c(C)c(CC=C(Cl)Cl)c(=O)c2c1` showed an inhibition [1] of -0.7%, an inhibition [2] of -1.7% and an inhibition [3] of -4.2%.
`O=C(O)CCCCCN=C1CCc2ccccc2N1` gave an inhibition [1] of 1.6%, an inhibition [2] of -0.4% and an inhibition [3] of 0.8%.
`COc1cc2cc(C(=O)O)n(C)c2c(OC)c1OC` showed an inhibition [1] of 1.3%, an inhibition [2] of -0.4% and an inhibition [3] of 1.2%.
For `CC(=O)Nc1ccccc1C(=O)C(=O)Nc1ccccc1`, the inhibition [1] was 2.1%, the inhibition [2] was 0.9% and the inhibition [3] was -1.5%.
With `COC(=O)c1ccc(C(=O)OC)c(NC(=O)C(C)C)c1` the inhibition [1] was -0.3%, the inhibition [2] was -1.3% and the inhibition [3] was -1.4%.
`COc1ccc(-c2c(NC(=O)c3ccco3)n(C)c3ccccc3c2=O)cc1` showed an inhibition [1] of 1.5%, an inhibition [2] of 0.4% and an inhibition [3] of -0.7%.
`C[C@@H]1C[C@H]2[C@@H]3C[C@H](F)C4=CC(=O)C=C[C@]4(C)[C@@]3(F)[C@@H](O)C[C@]2(C)[C@@]1(O)C(=O)COC(=O)C(C)(C)C` was tested, and the inhibition [1] was -2.6%, the inhibition [2] was -2.1% and the inhibition [3] was 3.4%.
`COc1ccc(O)c(C(=O)/C=C/c2cc3ccccc3o2)c1` showed an inhibition [1] of -0.1%, an inhibition [2] of 0% and an inhibition [3] of -3.5%.
`CC(C)=CCCC(C)CN1CCC(N2CCC(C(=O)N3CCCC3)CC2)CC1` (stereo not given) was tested, and the inhibition [1] was 1.8%, the inhibition [2] was -0.4% and the inhibition [3] was -1.1%.
Compound `COc1ccccc1/C=C/C(=O)c1c2c(c(C)[nH]c1=O)CCCC2` has an inhibition [1] of -1.3%, an inhibition [2] of 0.5% and an inhibition [3] of -5.8%.
With `Cc1ccccc1-c1nn(-c2ccc(F)cc2F)cc1CNCCN(C)C` the inhibition [1] was -1.9%, the inhibition [2] was -0.5% and the inhibition [3] was -2.9%.
Work on `Cc1c2c(nc3c(C)cccc13)OC(C)C2` (stereo not given) yielded an inhibition [1] of 2.9%, an inhibition [2] of -2.4% and an inhibition [3] of -4.3%.
With `COc1ccc(N2C(=O)[C@@H]3[C@H](C2=O)[C@H]2c4ccccc4C=CN2[C@@H]3C(C)=O)cc1` the inhibition [1] was -2.1%, the inhibition [2] was -0.4% and the inhibition [3] was -16.8%.
`COc1ccc(C(=O)Nc2ccc(OC)c([N+](=O)[O-])c2)cc1Br` showed an inhibition [1] of 1.7%, an inhibition [2] of -0.3% and an inhibition [3] of 8.3%.
Work on `CCN1C(=O)C(CC(=O)Nc2ccc(F)cc2)N(Cc2ccco2)C1=S` (stereo not given) yielded an inhibition [1] of -2.9%, an inhibition [2] of -2.8% and an inhibition [3] of -7.4%.
Compound `Cc1ccc2c(c1)c1c3n2CCCN(Cc2ccccc2)C3CCC1` (stereo not given) has an inhibition [1] of -0.2%, an inhibition [2] of -0.1% and an inhibition [3] of -3%.
Compound `Nc1ccc(S(=O)(=O)c2ccc(N)cc2)cc1` has an inhibition [1] of -2.8%, an inhibition [2] of -2.5% and an inhibition [3] of 4.9%.
For `CC1(C#CC[N+]2(C)CCCCC2)CCC2C(O1)c1ccccc1OC2(C)C` (stereo not given), the inhibition [1] was 2.6%, the inhibition [2] was -0.8% and the inhibition [3] was -2.1%.
Compound `N/C(=N\OC(=O)c1ccc(Br)o1)c1ccccn1` has an inhibition [1] of -0.2%, an inhibition [2] of -0.3% and an inhibition [3] of 0.7%.
Work on `Cc1ccccc1C(=O)NNc1ncnc2c1cnn2C` yielded an inhibition [1] of 3.1%, an inhibition [2] of -0.7% and an inhibition [3] of 1.7%.
For `COc1ccc(OC)c(-c2oc3ccccc3c(=O)c2O)c1`, the inhibition [1] was 0.6%, the inhibition [2] was 1.3% and the inhibition [3] was 2.9%.
With `Cc1cc(C(C)(C)C)c(O)c(C)c1CC1=NCCN1` the inhibition [1] was 0.7%, the inhibition [2] was -1.1% and the inhibition [3] was 3.7%.
Compound `COc1ccc(-c2[nH]ncc2CN(CCO)Cc2cccs2)c(F)c1` has an inhibition [1] of -1.2%, an inhibition [2] of 0.8% and an inhibition [3] of 5.8%.
`CC(=O)OCC(=O)[C@@]1(O)CC[C@H]2[C@@H]3CCC4=CC(=O)C=C[C@]4(C)[C@H]3[C@@H](O)C[C@@]21C` was tested, and the inhibition [1] was -5.9%, the inhibition [2] was -1.8% and the inhibition [3] was -2.4%.
`O=C(O)CCCc1ccccc1` was tested, and the inhibition [1] was -3.3%, the inhibition [2] was -2.3% and the inhibition [3] was -6.6%.
`O=c1[nH]cc(F)c(=O)[nH]1` was tested, and the inhibition [1] was 0.6%, the inhibition [2] was -1.2% and the inhibition [3] was -1.9%.
`CCC(C)n1ncn(-c2ccc(N3CCN(c4ccc(OCC5COC(Cn6cncn6)(c6ccc(Cl)cc6Cl)O5)cc4)CC3)cc2)c1=O` (stereo not given) showed an inhibition [1] of 2.7%, an inhibition [2] of -0.4% and an inhibition [3] of 4.4%.
In the case of `COc1ccc2oc(-c3ccco3)cc(=O)c2c1`, the inhibition [1] is reported as 3%, the inhibition [2] is reported as -0.8% and the inhibition [3] is reported as -7%.
In the case of `Cc1ccc2[nH]c3c(c2c1)CN(C(=O)CN1CCSCC1)CC3`, the inhibition [1] is reported as 61.5% (active), the inhibition [2] is reported as 3.7% and the inhibition [3] is reported as 11.6%.
Work on `COc1cc(C(=S)N(C)C)ccc1O` yielded an inhibition [1] of -3.2%, an inhibition [2] of -0.9% and an inhibition [3] of -2%.
`CCc1ccc(/C=C2\SC(=S)N(CCC(=O)N3CCN(C)CC3)C2=O)cc1` showed an inhibition [1] of 4.9%, an inhibition [2] of 2.1% and an inhibition [3] of 4.9%.
`CC(=O)N1CCN2C(=O)C1CCCC(=O)c1cc(C(C)C)ccc12` (stereo not given) was tested, and the inhibition [1] was -1.6%, the inhibition [2] was -1.6% and the inhibition [3] was -5.3%.
